Over roughly 1,500 compounds, “activity” has its median near 2; the lowest 2% begin near -18. The entries come from a sample that favours the lowest values as a whole. Active and inactive are the calls of the source.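 How the source made its calls: active means inhibition of at least 40% at 10 µM; inconclusive means no clear call, values can overlap the other calls; inactive means the rest.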

Sulfhydryl oxidase 1 (Homo sapiens), sequence (O00391 whole entry, looked up): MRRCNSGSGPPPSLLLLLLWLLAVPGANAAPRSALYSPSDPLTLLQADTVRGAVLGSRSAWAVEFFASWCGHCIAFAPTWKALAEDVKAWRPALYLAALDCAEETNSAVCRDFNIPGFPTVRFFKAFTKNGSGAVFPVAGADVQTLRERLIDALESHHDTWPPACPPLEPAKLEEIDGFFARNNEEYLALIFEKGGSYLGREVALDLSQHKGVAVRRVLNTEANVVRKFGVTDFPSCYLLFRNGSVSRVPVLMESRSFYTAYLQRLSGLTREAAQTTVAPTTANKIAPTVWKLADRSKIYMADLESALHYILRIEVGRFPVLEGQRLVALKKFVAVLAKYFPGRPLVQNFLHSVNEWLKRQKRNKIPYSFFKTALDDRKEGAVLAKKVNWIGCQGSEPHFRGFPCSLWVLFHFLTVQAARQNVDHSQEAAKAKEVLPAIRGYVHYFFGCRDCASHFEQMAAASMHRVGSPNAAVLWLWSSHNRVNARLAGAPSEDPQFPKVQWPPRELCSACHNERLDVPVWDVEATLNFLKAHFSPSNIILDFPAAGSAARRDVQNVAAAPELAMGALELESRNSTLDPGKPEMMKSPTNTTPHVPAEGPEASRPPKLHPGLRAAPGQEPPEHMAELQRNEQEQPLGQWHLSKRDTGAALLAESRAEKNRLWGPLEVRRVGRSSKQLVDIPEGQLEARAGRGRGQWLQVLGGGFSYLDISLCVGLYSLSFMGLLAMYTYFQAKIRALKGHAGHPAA

This experiment addresses Sulfhydryl oxidase 1 (Homo sapiens) (UniProt O00391). Nature of the experiment: human QSOX1 sulfhydryl oxidase inhibition – biochemical, ROS-Glo luminescence, single concentration, confirmation (AID 1347421).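 Further: 0% = DMSO wells with enzyme and 100% = wells lacking QSOX1 enzyme.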 The settings on record: recombinant hQSOX1, RNase A substrate, ROS-Glo H2O2 luminescence; at 10 µM.
Take `O=C(Cc1ccccc1F)Nc1ccc2c(c1)CN(Cc1ccoc1)CC2`: the activity was -1.9% (inactive).
Regarding `O=C(NC(=O)N1CCCCCC1)c1ccc(Cl)cc1`, the activity is -10.3% (inactive).
On to `COc1ccc(CNCCc2scnc2C)cc1OCC(O)CN(C)C(C)C` (stereo not given), for which the activity was found to be 7.8%.
Consider `CCC1=[C+]c2c(nc(C)nc2N2CCOCC2)S1`, for which the activity is -20.3% (inactive).
Turning to `O=C(NCCCOc1cccnc1)C1CCC(=O)N(CCCc2ccccc2)C1` (stereo not given), the activity is 12.4%.
Take `CCOC(=O)C1CCN(C(=O)CCc2ccc(OC)cc2)CC1`: the activity is -2% (inactive).
Regarding `CCN(CC)C(=O)N(CC)Cc1ccccc1`, the activity was -0.2% (inactive).
As for `Cn1nc(C(=O)N2CCc3ccccc32)c2ccccc2c1=O`, the activity is -5.3% (inactive).
Regarding `O=C(CC1C(=O)NCCN1Cc1ccccn1)NC1C2CC3CC(C2)CC1C3` (stereo not given), the activity was -4.8% (inactive).
As to `Cc1cc(C)c(C(=O)N2CCCC(CCC(=O)N(C)CCc3ccccn3)C2)c(=O)[nH]1` (stereo not given), the activity was 7.3%.
On to `CCOc1ccc(Cl)cc1S(=O)(=O)NC(C)C`, for which the activity was determined as 3.5%.
Then `COc1ccc(CNCCn2cccn2)c(OCC(O)CN2CCCC2)c1` (stereo not given), with 1.2%; and `Cc1oc(-c2cccs2)nc1CN(C)C(C)c1cccs1` (stereo not given), with 2.7%; and `C=CCCC(=O)N1CCC2(CCCN(Cc3ccc(F)c(F)c3)C2=O)C1` (stereo not given), with -1.3% (inactive).
Then `COc1ccc(F)cc1S(=O)(=O)NC(C)C`, with -2% (inactive).
On to `CC(NC(=O)CSc1nc(O)cc(=O)[nH]1)c1ccccc1` (stereo not given), for which the activity was -17.8% (inactive).
Then `CCN(CC)C(=O)C1CCCN(Cc2nc(-c3ccc(Cl)cc3)oc2C)C1` (stereo not given), with 4.3%; and `CC(C)OCCNC(=O)c1cc(COc2cccc3cccnc23)on1`, with 2.2%.
Under `O=C(CCC1CCCN(Cc2ccccn2)C1)N1CCN(Cc2ccccc2)CC1` (stereo not given) stands -0.9% (inactive); under `O=C(O)c1cn(CCOc2ccccc2)c2ccccc12`, -13.2% (inactive).
Turning to `c1ccc(CNc2ccc(NCc3ccccc3)nn2)cc1`, the activity was -8.7% (inactive).
On to `CN(Cc1cccs1)C(=O)c1ccc(OC2CCN(S(C)(=O)=O)CC2)c(Cl)c1`, for which the activity worked out at 12.2%.
As for `O=C1CCC(C(=O)N2CCC3(C=Cc4ccccc43)CC2)CN1CCc1ccccn1` (stereo not given), the activity stood at 3.8%.
For the compound `CN(Cc1n[nH]c2c1CCCCC2)CC1(c2cccc(F)c2)CCOC1` (stereo not given), the activity came out at 4%.
As for `CCC1=[C+]c2c(NCc3cccnc3)nc(C)nc2S1`, the activity was -5.8% (inactive).
`CC(=O)n1nc(NCc2ccccc2)nc1NCc1ccccc1`: the activity was -22% (inactive).
As for `O=C(Cn1ccnc1)N(CC1CCN(C2Cc3ccccc3C2)CC1)CC1CCCO1` (stereo not given), the activity amounted to 7.8%.
Regarding `COc1cccc(CN2CCNC(=O)C2CC(=O)NC2CCCCCCC2)c1` (stereo not given), the activity was 2.4%.
Turning to `CSc1ncc(Cl)c(C(=O)Nc2ccc(Br)cc2)n1`, the activity was -12.9% (inactive).
Consider `COc1ccc(C(N)=O)cc1S(=O)(=O)NC(C)C`, for which the activity is -19.1% (inactive).

The values above are taken from PubChem BioAssay AID1347421 (Sanford-Burnham Center for Chemical Genomics, 2020).
